Results reported in PubChem BioAssay (NCATS).
Results filed as inconclusive are left out. The source made the active and inactive calls. Calls follow the shape of the dose curve; as a rule, active = well fitted activation curve with a large enough effect in the repeat runs; inconclusive = weak or mixed curves; inactive = flat fitted curve, though single readings scatter.

experiment: qHTS assay for small molecule agonists of the antioxidant response element (ARE) signaling pathway measured by Nrf2-dependant transcriptional activity (AID 720636); conditions: ARE-luc HepG2, Nrf2 luciferase reporter, 16 h; series mostly up to 92.4 µM
Source text: National Center for Advancing Translational Sciences [NCATS] NIH Chemical Genomics Center [NCGC] U.S. Environmental Protection Agency [EPA] National Institutes of Environmental Health Sciences [NIEHS] National Toxicology Program [NTP] Assay Overview: The antioxidant response element (ARE) signaling pathway plays an important role in the cellular anti-oxidant defense. Exposure to stressors which are exogenous like ionizing radiations, chemicals, U-V light, and endogenous like cell signaling, metabolic processes or inflammation, reactive oxygen species (ROS), can induce oxidative stress in the cells. Oxidative stress has been implicated in the pathogenesis of a variety of diseases ranging from cancer to neurodegeneration. ARE-luc HepG2 cell line (Simmons et al., Current Chemical Genomics, 5:1-12, 2011) has been used for identifying the chemicals that induce oxidative stress. The cell line has an Nrf2-responsive luciferase reporter gene that has been engineered to measure Nrf2-dependant transcriptional activity.
Assay Protocol Summary: For measuring ARE induction; 2,000 ARE-luc HepG2 cells in 5 uL of assay medium containing 1% dialyzed FBS per well were dispensed into white wall/solid bottom 1536-well plates using a Flying Reagent Dispenser (FRD) (Aurora Discovery). The assay plates were incubated for 6 hr at 37 C to allow cell attachment to the well bottom, followed by the transfer of 23 nL compound or DMSO vehicle by a pin tool (Kalypsys). The plates were incubated for 16 hr at 37 C and 5% CO2, followed by the addition of 5 uL of ONE-GloTM luciferase reagent (Promega) into each well using FRD. After 30 min room temperature incubation, plates were read on a ViewLux plate reader (PerkinElmer).

Compound	outcome
O=C(O)c1cc(Cl)cc(Cl)c1	inactive
Cc1ccc(Br)cc1	inactive
c1ccsc1	inactive
NC(=O)c1cccc([N+](=O)[O-])c1	inactive
c1ccc2c(c1)ccc1ncccc12	inactive
Nc1nc(CC(=O)O)cs1	inactive
CSCCC=O	inactive
CCN(C(=O)N(CC)c1ccccc1)c1ccccc1	inactive
CCCCCCO	inactive
CCCOCC(C)OCC(C)O (stereo not given)	inactive
Nc1ccccc1S(=O)(=O)O	inactive
Cc1c(N)cccc1[N+](=O)[O-]	inactive
CCOCCO	inactive
CC(O)CC(C)O (stereo not given)	inactive
Nc1cccc(O)c1	inactive
CCCCN(CCO)CCCC	inactive
CCCCC(C=O)CC (stereo not given)	inactive
O=P(O)(OCc1ccccc1)OCc1ccccc1	inactive
CCOCCOCC	inactive
O=Cc1ccc(Cl)cc1	inactive

Compound	outcome
C=CCCCCCC	inactive
Cc1cc(C2(c3cc(C)c(O)cc3C)OS(=O)(=O)c3ccccc32)c(C)cc1O	inactive
Cc1cc(C)cc(N)c1	inactive
CCCCCO	inactive
Cc1ccco1	inactive
C1CCOC1	inactive
O=C1CCCCC1	inactive
C=C(C)C1CC=C(C)C(OC(C)=O)C1 (stereo not given)	inactive
Cc1c(C(=O)O)cccc1[N+](=O)[O-]	inactive
C=C(C)C(=O)OC	inactive
CC(C)CO	inactive
c1ccc(Nc2ccccc2)cc1	inactive
CN(C)CCCNCCCN	inactive
N#CCc1ccccc1[N+](=O)[O-]	inactive
O=C(O)c1ccc(CO)o1	inactive
Nc1nc2ccccc2[nH]1	inactive
ClC/C=C/CCl	inactive
CCCCC/C=C/C=C/C=O	inactive
CC(=O)Nc1ccc(C)cc1	inactive
Cc1cccc2ccccc12	inactive
